Reference: the supplement of paper PMC10849652
Of roughly 8,800 targets only a part is listed; those with a hit were picked by preference. About 0.5% of all pairs of compound and target were hits.

Columns and labels:
Experiment in all cases: log2 fold change, soluble protein after heating vs DMSO (PISA); higher = thermal stabilisation; K562 lysate, 10 uM; active = over 0.2 and 3.5 SD of the protein, either way, in both replicates (recomputed)
[1] = compound: CS(=O)(=O)CCNCc1ccc(-c2ccc3ncnc(Nc4ccc(OCc5cccc(F)c5)c(Cl)c4)c3c2)o1 [lapatinib]
Method in brief: (§1)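 Pellets of K562 cells were dounce-homogenised in PBS pH 7.4 with 1 mM MgCl2, and the crude extract was held at 1 mg/mL protein for a 30 min treatment with 10 μM compound. Aliquots were heated for 3 min over 48°C-58°C and pooled before NP-40 was added to 0.5% at 4°C. The supernatant from 21,000xg for 90 min was quantified by TMTpro 16plex LC-MS/MS with channel sums equalised. Values are reported from duplicates as log-two fold change in thermal stability relative to solvent controls.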

[2] = compound: CS(=O)(=O)N1CCN(Cc2cc3nc(-c4cccc5[nH]ncc45)nc(N4CCOCC4)c3s2)CC1 [pictilisib]
Method in brief: as §1

[3] = compound: C[C@@H](Oc1cc(-c2cnn(C3CCNCC3)c2)cnc1N)c1c(Cl)ccc(F)c1Cl [crizotinib]
Method in brief: as §1

[4] = compound: C[C@H](C1=CC=C(C=C1)C(=O)NC2=C3C=CNC3=NC=C2)N
Method in brief: as §1

[5] = compound: C[C@H](Nc1ncnc2nc[nH]c12)c1cc2cccc(Cl)c2c(=O)n1-c1ccccc1 [duvelisib]
Method in brief: as §1

[6] = compound: Cc1cc(Nc2cc(CN3CCOCC3)c3nc(C)c(Cc4ccc(Cl)cc4F)n3n2)n[nH]1 [gandotinib]
Method in brief: as §1

[7] = compound: Cc1cc(Nc2cc(N3CCN(C)CC3)nc(Sc3ccc(NC(=O)C4CC4)cc3)n2)n[nH]1 [tozasertib]
Method in brief: as §1

[8] = compound: Cc1ccc(-n2nc(C(C)(C)C)cc2NC(=O)Nc2ccc(OCCN3CCOCC3)c3ccccc23)cc1 [doramapimod]
Method in brief: as §1

[9] = compound: Cc1ccc(NC(=O)c2ccc(CN3CC[C@H](N(C)C)C3)c(C(F)(F)F)c2)cc1Nc1nccc(-c2cncnc2)n1 [bafetinib]
Method in brief: as §1

[10] = compound: Cc1cccc(CC(=O)N2CCc3c2ccc(-c2cn(C)c4ncnc(N)c24)c3F)n1
Method in brief: as §1

[11] = compound: Cc1cn(-c2cc(NC(=O)c3ccc(C)c(Nc4nccc(-c5cccnc5)n4)c3)cc(C(F)(F)F)c2)cn1 [nilotinib]
Method in brief: as §1

[12] = compound: Cc1nc(Nc2n[nH]c3c2CN(C(=O)N[C@H](CN(C)C)c2ccccc2)C3(C)C)c2sccc2n1
Method in brief: as §1

[13] = compound: Cc1nc(Nc2ncc(C(=O)Nc3c(C)cccc3Cl)s2)cc(N2CCN(CCO)CC2)n1 [dasatinib]
Method in brief: as §1

[14] = compound: Cc1ncc(-c2ccnc(Nc3ccc(S(C)(=O)=O)cc3)n2)n1C(C)C
Method in brief: as §1

[15] = compound: Cn1cc(-c2ccc3c(c2)CCN3C(=O)Cc2cccc(C(F)(F)F)c2)c2c(N)ncnc21
Method in brief: as §1

[16] = compound: Cn1cc(CNCC2CCN(c3ncc(C(=O)NO)cn3)CC2)c2ccccc21 [quisinostat]
Method in brief: as §1

[17] = compound: Cn1cncc1[C@@](N)(c1ccc(Cl)cc1)c1ccc2c(c1)c(-c1cccc(Cl)c1)cc(=O)n2C [tipifarnib]
Method in brief: as §1

[18] = compound: NC(=O)Nc1cc(-c2cccc(F)c2)sc1C(=O)N[C@H]1CCCNC1
Method in brief: as §1

[19] = compound: NC(=O)c1cnc(N[C@@H]2CCCC[C@@H]2N)nc1Nc1cccc(-n2nccn2)c1
Method in brief: as §1

[20] = compound: NC1(c2ccc(-c3nc4ccn5c(=O)[nH]nc5c4cc3-c3ccccc3)cc2)CCC1
Method in brief: as §1

Measured: log2 fold change

POLR2B (UniProt P30876)
inactive: [1] 0.009 | [2] -0.048 | [3] -0.054 | [4] -0.032 | [5] 0.001 | [6] -0.018 | [7] -0.016 | [8] 0.046 | [9] -0.067 | [10] 0.036 | [11] -0.027 | [12] 0.01 | [13] -0.065 | [14] 0.004 | [15] 0.003 | [16] -0.057 | [17] -0.012 | [18] 0.027 | [19] -0.004 | [20] -0.03

PRAME (UniProt P78395)
UniProt P78395, sequence (P78395 whole entry, looked up): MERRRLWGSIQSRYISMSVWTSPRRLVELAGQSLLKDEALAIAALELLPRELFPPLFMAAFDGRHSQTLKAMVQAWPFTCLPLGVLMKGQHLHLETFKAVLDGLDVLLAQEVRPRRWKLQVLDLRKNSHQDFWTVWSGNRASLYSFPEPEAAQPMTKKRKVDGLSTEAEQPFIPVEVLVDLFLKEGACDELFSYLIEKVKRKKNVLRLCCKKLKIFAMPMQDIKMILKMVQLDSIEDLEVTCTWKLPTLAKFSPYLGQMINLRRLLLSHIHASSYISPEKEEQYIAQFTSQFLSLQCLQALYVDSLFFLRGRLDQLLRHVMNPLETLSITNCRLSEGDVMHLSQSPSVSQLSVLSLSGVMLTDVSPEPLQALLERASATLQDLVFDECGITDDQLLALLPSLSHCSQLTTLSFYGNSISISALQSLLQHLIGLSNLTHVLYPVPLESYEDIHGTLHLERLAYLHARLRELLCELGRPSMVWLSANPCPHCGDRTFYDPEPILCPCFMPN
inactive: [1] -0.012 | [2] -0.008 | [3] -0.08 | [4] -0.015 | [5] 0.005 | [6] -0.037 | [7] -0.013 | [8] 0.007 | [9] -0.062 | [10] 0.056 | [11] 0.028 | [12] 0.005 | [13] -0.004 | [14] 0.001 | [15] -0.017 | [16] -0.081 | [17] -0.007 | [18] 0.053 | [19] -0.01 | [20] -0.006

PRMT7 (UniProt Q9NVM4)
inactive: [1] -0.006 | [2] 0 | [3] 0.025 | [4] -0.014 | [5] 0.035 | [6] -0.045 | [7] 0.039 | [8] -0.025 | [9] -0.01 | [10] -0.008 | [11] 0.039 | [12] -0.01 | [13] 0.032 | [14] -0.029 | [15] -0.032 | [16] -0.041 | [17] -0.011 | [18] 0.023 | [19] 0.028 | [20] 0.025

PIP4K2C (UniProt Q8TBX8)
UniProt Q8TBX8, sequence (Q8TBX8 whole entry, looked up): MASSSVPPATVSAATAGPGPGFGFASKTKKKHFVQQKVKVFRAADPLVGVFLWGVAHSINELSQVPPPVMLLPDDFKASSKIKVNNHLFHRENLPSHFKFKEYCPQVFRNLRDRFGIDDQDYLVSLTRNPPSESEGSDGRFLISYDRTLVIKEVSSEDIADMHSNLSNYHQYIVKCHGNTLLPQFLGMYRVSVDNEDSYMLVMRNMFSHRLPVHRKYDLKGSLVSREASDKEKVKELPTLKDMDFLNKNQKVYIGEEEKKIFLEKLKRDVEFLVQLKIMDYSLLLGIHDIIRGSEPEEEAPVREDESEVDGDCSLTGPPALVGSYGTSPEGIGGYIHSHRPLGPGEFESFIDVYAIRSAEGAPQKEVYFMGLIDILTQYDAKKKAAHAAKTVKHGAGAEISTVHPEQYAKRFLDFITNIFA
inactive: [1] -0.043 | [2] 0.063 | [3] -0.036 | [4] -0.128 | [5] 0.033 | [6] 0.109 | [7] -0.06 | [8] 0.006 | [10] -0.032 | [11] 0.169 | [12] -0.015 | [13] 0.047 | [14] 0.298 | [15] 0.029 | [16] -0.095 | [17] -0.012 | [18] 0.035 | [19] 0.033 | [20] -0.085
active: [9] 0.664

PEF1 (UniProt Q9UBV8)
UniProt Q9UBV8, sequence (Q9UBV8 whole entry, looked up): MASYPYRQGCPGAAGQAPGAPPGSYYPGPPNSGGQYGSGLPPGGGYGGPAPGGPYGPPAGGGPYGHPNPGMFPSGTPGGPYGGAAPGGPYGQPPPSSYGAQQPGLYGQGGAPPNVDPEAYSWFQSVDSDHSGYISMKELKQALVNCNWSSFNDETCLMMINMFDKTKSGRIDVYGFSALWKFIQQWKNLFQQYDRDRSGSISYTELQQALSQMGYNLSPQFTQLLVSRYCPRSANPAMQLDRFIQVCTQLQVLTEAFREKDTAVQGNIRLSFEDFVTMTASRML
inactive: [1] 0.019 | [2] 0.041 | [3] -0.002 | [4] 0.051 | [5] -0.004 | [6] -0.055 | [7] 0.032 | [8] -0.01 | [9] -0.027 | [10] 0.051 | [11] 0.026 | [12] 0.013 | [13] 0.012 | [14] -0.015 | [15] -0.004 | [16] 0.08 | [17] 0.028 | [18] -0.018 | [19] 0.005 | [20] 0.011

PTPN7 isoform 3 (UniProt P35236)
UniProt P35236, sequence (P35236 whole entry, looked up): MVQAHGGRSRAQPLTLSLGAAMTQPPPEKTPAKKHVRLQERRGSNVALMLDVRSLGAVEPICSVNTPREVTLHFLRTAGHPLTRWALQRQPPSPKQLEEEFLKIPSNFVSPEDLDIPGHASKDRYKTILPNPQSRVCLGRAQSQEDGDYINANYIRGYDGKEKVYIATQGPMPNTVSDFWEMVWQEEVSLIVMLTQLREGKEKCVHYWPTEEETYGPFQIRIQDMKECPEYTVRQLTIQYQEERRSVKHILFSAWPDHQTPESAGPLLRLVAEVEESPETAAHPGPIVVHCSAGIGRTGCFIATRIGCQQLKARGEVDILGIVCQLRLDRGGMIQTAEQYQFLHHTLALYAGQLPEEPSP
inactive: [1] -0.025 | [2] -0.04 | [3] 0.043 | [4] -0.028 | [5] -0.006 | [6] 0.056 | [7] 0 | [8] 0.007 | [9] 0.036 | [10] 0.115 | [11] -0.03 | [12] 0.017 | [13] -0.088 | [14] -0.021 | [15] 0.064 | [16] 0.008 | [17] 0.054 | [18] -0.006 | [19] -0.015 | [20] -0.043

PRKCB isoform 2 (UniProt P05771)
UniProt P05771, sequence (P05771 whole entry, looked up): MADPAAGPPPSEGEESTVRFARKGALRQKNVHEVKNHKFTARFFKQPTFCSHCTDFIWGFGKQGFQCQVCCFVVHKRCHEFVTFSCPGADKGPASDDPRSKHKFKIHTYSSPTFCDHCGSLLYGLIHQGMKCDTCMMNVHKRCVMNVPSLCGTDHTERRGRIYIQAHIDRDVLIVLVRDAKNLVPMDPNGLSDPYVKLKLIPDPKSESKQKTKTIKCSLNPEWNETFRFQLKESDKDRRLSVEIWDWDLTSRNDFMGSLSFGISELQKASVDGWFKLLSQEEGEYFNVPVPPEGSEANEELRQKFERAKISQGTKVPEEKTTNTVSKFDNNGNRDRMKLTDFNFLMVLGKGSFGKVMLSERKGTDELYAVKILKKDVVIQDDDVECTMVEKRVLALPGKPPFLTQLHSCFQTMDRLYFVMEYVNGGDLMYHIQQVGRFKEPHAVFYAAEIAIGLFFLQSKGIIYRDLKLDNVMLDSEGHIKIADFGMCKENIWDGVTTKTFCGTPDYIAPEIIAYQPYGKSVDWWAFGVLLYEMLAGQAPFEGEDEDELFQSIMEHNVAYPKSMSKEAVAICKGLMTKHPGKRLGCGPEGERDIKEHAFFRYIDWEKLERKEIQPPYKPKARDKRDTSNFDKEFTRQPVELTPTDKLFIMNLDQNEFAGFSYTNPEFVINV
active: [12] 0.256 | [18] -0.416
inactive: [1] -0.001 | [2] 0.003 | [3] 0.036 | [4] -0.012 | [5] 0.033 | [6] -0.122 | [7] 0.035 | [8] 0.009 | [9] -0.01 | [10] 0.021 | [11] -0.014 | [13] -0.06 | [14] -0.093 | [15] -0.007 | [16] 0.017 | [17] -0.038 | [19] 0.181 | [20] -0.037

PWP1 (UniProt Q13610)
inactive: [1] 0.041 | [2] -0.001 | [3] 0.003 | [5] 0.055 | [6] -0.052 | [7] 0 | [8] -0.125 | [9] 0.032 | [10] -0.084 | [11] -0.016 | [12] 0.009 | [13] 0.065 | [14] 0.005 | [15] 0.048 | [16] 0.068 | [17] 0.017 | [18] -0.005 | [19] -0.003 | [20] 0.036
active: [4] 0.488

PDAP1 (UniProt Q13442)
inactive: [1] -0.004 | [2] 0.03 | [3] 0.043 | [5] -0.043 | [6] 0.135 | [7] -0.026 | [8] -0.03 | [9] 0.006 | [10] 0.089 | [11] 0 | [12] 0.002 | [13] 0.066 | [14] -0.01 | [15] -0.009 | [16] 0.013 | [17] 0.044 | [18] 0.017 | [19] -0.016 | [20] -0.032
active: [4] -0.232

PI4K2A (UniProt Q9BTU6)
active: [14] 0.207 | [19] 0.49
inactive: [1] -0.02 | [2] -0.036 | [3] 0.003 | [4] -0.006 | [5] 0.054 | [6] -0.03 | [7] -0.025 | [8] -0.008 | [9] 0.008 | [10] 0.014 | [11] 0.009 | [12] 0.03 | [13] -0.036 | [15] -0.024 | [16] 0.01 | [17] -0.064 | [18] 0.071 | [20] -0.004

PCBP3 (UniProt P57721)
inactive: [1] -0.031 | [2] -0.035 | [3] 0.002 | [4] -0.067 | [5] -0.014 | [6] 0.028 | [7] 0.001 | [8] 0.014 | [9] -0.03 | [10] 0.026 | [11] 0.015 | [12] -0.022 | [13] -0.005 | [14] 0.018 | [15] -0.025 | [16] -0.004 | [17] 0 | [18] -0.023 | [19] -0.014 | [20] 0.012

PIGO (UniProt Q8TEQ8)
UniProt Q8TEQ8, sequence (Q8TEQ8 whole entry, looked up): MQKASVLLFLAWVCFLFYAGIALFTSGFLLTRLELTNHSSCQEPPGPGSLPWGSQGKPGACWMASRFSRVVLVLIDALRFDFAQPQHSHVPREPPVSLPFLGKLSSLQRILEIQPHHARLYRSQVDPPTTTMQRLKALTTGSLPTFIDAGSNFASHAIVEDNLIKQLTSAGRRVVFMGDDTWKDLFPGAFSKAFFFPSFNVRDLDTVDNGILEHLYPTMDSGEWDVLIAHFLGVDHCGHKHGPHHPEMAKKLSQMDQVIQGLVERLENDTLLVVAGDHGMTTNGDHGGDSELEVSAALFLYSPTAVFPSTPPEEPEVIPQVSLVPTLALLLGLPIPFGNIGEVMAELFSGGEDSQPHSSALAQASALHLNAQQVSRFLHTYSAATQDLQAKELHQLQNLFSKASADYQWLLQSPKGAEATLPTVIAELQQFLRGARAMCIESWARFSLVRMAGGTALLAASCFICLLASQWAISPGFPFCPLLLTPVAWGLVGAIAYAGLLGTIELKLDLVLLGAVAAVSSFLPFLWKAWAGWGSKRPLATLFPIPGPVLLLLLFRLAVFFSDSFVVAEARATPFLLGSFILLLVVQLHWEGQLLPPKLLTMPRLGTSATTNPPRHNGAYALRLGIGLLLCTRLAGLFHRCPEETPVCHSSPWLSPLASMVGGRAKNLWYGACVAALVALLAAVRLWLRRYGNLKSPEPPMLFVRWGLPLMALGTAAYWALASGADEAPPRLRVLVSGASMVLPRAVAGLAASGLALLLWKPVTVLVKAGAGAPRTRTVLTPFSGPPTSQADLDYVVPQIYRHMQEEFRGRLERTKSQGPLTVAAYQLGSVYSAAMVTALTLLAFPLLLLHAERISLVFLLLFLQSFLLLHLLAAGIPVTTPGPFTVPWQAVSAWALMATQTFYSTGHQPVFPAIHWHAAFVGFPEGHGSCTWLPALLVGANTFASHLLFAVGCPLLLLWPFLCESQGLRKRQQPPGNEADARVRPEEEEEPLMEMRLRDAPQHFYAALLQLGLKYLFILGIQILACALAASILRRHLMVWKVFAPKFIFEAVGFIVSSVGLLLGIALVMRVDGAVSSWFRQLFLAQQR
inactive: [1] 0.047 | [2] 0.133 | [3] -0.02 | [4] 0.019 | [5] 0.076 | [6] -0.193 | [7] 0.117 | [8] -0.186 | [9] -0.026 | [10] 0.037 | [11] -0.019 | [12] 0.055 | [13] -0.032 | [14] -0.19 | [15] 0.079 | [16] -0.119 | [17] 0.013 | [18] 0.301 | [19] 0.059 | [20] 0.041

POGK (UniProt Q9P215)
active: [4] -0.384
inactive: [1] -0.055 | [2] -0.026 | [3] 0.022 | [5] 0.01 | [6] 0.095 | [7] -0.101 | [8] 0.111 | [9] -0.109 | [10] 0.142 | [11] -0.04 | [12] 0.005 | [13] -0.068 | [14] -0.001 | [15] -0.023 | [16] -0.086 | [17] 0.007 | [18] 0.108 | [19] 0.008 | [20] -0.006

PICALM (UniProt H0YEH1)
active: [4] -0.47 | [10] 0.335
inactive: [1] 0.046 | [2] 0.016 | [3] -0.086 | [5] -0.075 | [6] 0.238 | [7] 0.152 | [8] 0.274 | [9] 0.018 | [11] -0.023 | [12] -0.012 | [13] -0.039 | [14] -0.007 | [15] -0.005 | [16] -0.095 | [17] 0.019 | [18] 0.166 | [19] -0.021 | [20] -0.042

PRKCSH isoform 2 (UniProt P14314)
UniProt P14314, sequence (P14314 whole entry, looked up): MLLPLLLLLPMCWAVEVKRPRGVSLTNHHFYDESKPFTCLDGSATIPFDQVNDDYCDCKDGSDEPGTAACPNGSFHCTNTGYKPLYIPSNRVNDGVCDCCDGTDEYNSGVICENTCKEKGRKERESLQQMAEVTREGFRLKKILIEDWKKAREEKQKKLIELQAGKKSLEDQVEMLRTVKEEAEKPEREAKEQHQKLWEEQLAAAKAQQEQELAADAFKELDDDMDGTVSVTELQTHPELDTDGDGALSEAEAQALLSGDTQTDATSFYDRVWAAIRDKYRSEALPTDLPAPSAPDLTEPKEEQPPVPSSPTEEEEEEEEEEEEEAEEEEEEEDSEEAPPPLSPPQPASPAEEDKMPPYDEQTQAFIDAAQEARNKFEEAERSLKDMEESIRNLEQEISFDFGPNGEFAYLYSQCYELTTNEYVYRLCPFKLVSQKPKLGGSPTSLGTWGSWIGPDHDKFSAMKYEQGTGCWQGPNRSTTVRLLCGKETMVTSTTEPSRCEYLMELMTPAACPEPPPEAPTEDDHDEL
active: [4] -0.622
inactive: [1] 0.132 | [2] 0.072 | [3] -0.016 | [5] 0.174 | [6] 0.293 | [7] 0.092 | [8] 0.136 | [9] 0.055 | [10] 0.24 | [11] -0.004 | [12] 0.099 | [13] 0.088 | [14] 0.116 | [15] 0.003 | [16] -0.157 | [17] -0.081 | [18] -0.079 | [19] 0.038 | [20] -0.192

PUM1 isoform 3 (UniProt Q14671)
UniProt Q14671, sequence (Q14671 whole entry, looked up): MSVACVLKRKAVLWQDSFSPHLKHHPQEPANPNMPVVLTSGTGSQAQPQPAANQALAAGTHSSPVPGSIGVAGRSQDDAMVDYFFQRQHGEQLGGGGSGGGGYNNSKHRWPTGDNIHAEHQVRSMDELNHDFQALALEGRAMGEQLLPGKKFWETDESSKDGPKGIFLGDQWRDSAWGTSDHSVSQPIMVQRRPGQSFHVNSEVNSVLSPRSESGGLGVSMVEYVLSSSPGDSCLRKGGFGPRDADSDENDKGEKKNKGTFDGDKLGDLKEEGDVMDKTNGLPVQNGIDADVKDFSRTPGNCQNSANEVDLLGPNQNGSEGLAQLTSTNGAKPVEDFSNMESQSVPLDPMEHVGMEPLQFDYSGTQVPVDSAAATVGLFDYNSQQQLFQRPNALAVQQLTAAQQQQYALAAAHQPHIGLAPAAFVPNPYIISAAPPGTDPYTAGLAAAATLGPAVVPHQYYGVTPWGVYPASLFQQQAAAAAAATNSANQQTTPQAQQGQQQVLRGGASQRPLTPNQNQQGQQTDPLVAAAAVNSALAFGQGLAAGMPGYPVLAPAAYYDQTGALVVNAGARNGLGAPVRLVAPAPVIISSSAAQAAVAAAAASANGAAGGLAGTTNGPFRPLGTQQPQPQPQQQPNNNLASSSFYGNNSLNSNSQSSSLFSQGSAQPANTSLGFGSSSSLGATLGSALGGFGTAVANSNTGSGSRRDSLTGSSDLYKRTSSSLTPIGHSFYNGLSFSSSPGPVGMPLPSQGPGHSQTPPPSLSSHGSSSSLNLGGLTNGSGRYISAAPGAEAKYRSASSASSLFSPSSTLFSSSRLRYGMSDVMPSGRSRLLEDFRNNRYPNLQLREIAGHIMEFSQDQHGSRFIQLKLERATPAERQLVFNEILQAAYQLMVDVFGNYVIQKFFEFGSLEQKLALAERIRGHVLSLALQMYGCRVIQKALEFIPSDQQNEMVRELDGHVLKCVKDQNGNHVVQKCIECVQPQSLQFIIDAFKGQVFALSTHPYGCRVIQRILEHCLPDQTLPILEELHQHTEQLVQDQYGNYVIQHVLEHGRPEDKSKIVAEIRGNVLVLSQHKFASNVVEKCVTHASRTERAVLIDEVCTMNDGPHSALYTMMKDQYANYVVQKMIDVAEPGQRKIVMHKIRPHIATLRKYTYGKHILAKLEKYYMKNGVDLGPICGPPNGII
active: [8] -0.315
inactive: [1] 0.004 | [2] -0.036 | [3] 0.067 | [4] 0.021 | [5] -0.003 | [6] -0.151 | [7] 0.01 | [9] -0.067 | [10] -0.026 | [11] -0.072 | [12] -0.012 | [13] -0.027 | [14] 0.03 | [15] 0.016 | [16] 0.01 | [17] -0.057 | [18] 0.004 | [19] -0.021 | [20] 0.028
